CCHF vOTU inh-1 – CCHFV vOTU protease inhibition; Pep-AMC fluorescence; inhibition, % at 11.5 µM; hit rate 0.55% among 370,000; further: 0% = vehicle wells with enzyme and 100% = no enzyme wells
MazEF act – increases E. coli MazEF RNase cleavage of RNA. P0AE70. FAM/BHQ RNA-DNA oligo cleavage fluorescence, 5 h. activation, % at 20 µM. hit rate 0.32% among 350,000. AID 504720; in the data active means activation above about 50%
Target sequence (P0AE70 whole entry, looked up): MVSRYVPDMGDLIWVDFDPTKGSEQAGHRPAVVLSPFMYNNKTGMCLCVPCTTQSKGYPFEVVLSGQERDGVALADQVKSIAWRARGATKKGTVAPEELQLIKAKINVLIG
SARS 3CLpro inh – SARS-CoV 3CLpro protease inhibition; recombinant SARS-CoV 3CLpro, quenched FRET peptide cleavage; hit rate 0.14% among 290,000; inhibition, % at 6 µM; P0C6X7; in the data active means inhibition above about 12%
DUSP3 inh – blocks human VHR1 dual specificity phosphatase; P51452; recombinant VHR phosphatase, pNPP absorbance; inhibition, % at 13.3 µM; hit rate 0.52% among 290,000; AID 1654; in the data active means inhibition above about 50%
Target sequence (P51452 whole entry, looked up): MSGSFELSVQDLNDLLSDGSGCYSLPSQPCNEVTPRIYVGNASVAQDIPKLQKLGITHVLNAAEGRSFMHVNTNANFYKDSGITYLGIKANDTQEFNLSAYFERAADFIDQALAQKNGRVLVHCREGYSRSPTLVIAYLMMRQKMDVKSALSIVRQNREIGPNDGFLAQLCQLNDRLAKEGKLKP
BJeLR viability – BJeLR cell viability loss | hit rate 0.17% among 300,000 | inhibition, % (no concentration beside the values) | BJeLR (HRASV12) viability, CellTiter-Glo ATP luminescence, 48 h; in the data active means inhibition above about 50%
CCHF vOTU inh-2 – confirmation of CCHF virus vOTU protease inhibitors. Recombinant CCHFV vOTU, Pep-AMC fluorescence. hit rate 17% among 1,900. inhibition, % at 11.5 µM. AID 686976. shares compounds with CCHF vOTU inh-1
An asterisk follows results filed as active; / = not tested or not shown. Hits are enriched below; roughly 1.4% of the tested compounds scored in any of these assays. Unless noted, no stated cut-off is given here; in the data, active means inhibition above about 30%; inactive means the rest.

SMILES | CCHF vOTU inh-1 | MazEF act | SARS 3CLpro inh | DUSP3 inh | BJeLR viability | CCHF vOTU inh-2
CCOC(=O)c1c(C)c(P(=S)(N2CCOCC2)N2CCOCC2)n(C)c1C | -3 | 3 | 2 | 19 | 15 | /
CN(CCCC1CCCC1)C(=O)c1cc(COc2ccc(F)c(F)c2)on1 | 38* | -5 | 3 | 20 | 2 | 4
CC1(CC(=O)N/N=C/c2ccc(-c3cccc(C(F)(F)F)c3)o2)OCCO1 | 35* | 3 | 8 | -1 | 2 | -7
CC1=NN(c2ccc(C(=O)O)c(N)c2)C(=O)C1 | 83* | -5 | -2 | -11 | 4 | -13
CCCCCC(C)NC(=O)CN1C(=O)NC(C)(c2ccc3ccccc3c2)C1=O (stereo not drawn) | 32* | 0 | 4 | -11 | 3 | 4
CCCCOCCCNC(=O)C[C@H]1C(=O)N(CCCOC)C2=CCCCC[C@]21C(=O)OC | -1 | / | / | / | / | /
O=C1NC[C@H](Cc2ccc(O)cc2)N(C[C@@H]2CCCN2C[C@H](Cc2ccc(O)cc2)N2C[C@H](Cc3ccccc3)N(CCc3ccccc3)C(=O)C2=O)C1=O | 34* | / | / | / | / | -19
COc1cc(Br)c(C(=O)c2nccc3cc(OC)c(OC)cc23)cc1OC | 111* | 1 | 8 | 0 | 17 | 90*
O=C(NCc1ccco1)C1CCCN(S(=O)(=O)c2ccccc2[N+](=O)[O-])C1 (stereo not drawn) | 2 | / | / | / | / | /
CC1=NN(c2ccc(F)cc2)C(=O)C1C(c1cccc(O)c1)c1c(C)[nH]n(-c2ccc(F)cc2)c1=O (stereo not drawn) | 66* | 0 | 4 | 17 | 1 | -16
Cc1cc(=O)n(C)c2ccccc12 | 0 | 5 | 4 | 2 | 13 | /
O=C(OCC(=O)N1CCc2ccccc21)c1ccc([N+](=O)[O-])o1 | 40* | 2 | / | / | / | -6
O=C(NC1CCCCN(Cc2cccc(C(F)(F)F)c2)C1=O)C1C2CC3CC(C2)CC1C3 (stereo not drawn) | 14 | / | / | / | / | /
O=C(CSc1nc(=O)n(CCCN2CCOCC2)c2c1CCC2)Nc1ccc(F)cc1F | 32* | 5 | / | / | 0 | -18
CC1=C(C(=O)N2CCOCC2)CC(CC(=O)NCCN2CCOCC2)C(=O)N1Cc1ccc(F)cc1 (stereo not drawn) | 5 | 5 | / | / | / | /
O=C1C(=O)c2cccnc2-c2ncccc21 | 111* | / | / | / | / | 86*
COc1cccc(C(c2c(C)[nH]n(-c3ccccc3)c2=O)c2c(C)[nH]n(-c3ccccc3)c2=O)c1OC | 56* | -2 | 2 | 5 | -1 | -8
CC1(C)CC(C(CCN(Cc2ccccc2)C(=O)c2ccco2)c2ccc(F)cc2)CCO1 (stereo not drawn) | 33* | 3 | 2 | 1 | -1 | -2
Cc1ccc(C)c(N2CCN(C(=O)c3ccc4nc(-c5ccco5)c(-c5ccco5)nc4c3)CC2)c1 | 44* | 2 | 3 | -8 | 5 | -17
COc1ccc(NC(=O)c2ccc(OCC3CCCO3)cc2)cc1Cl (stereo not drawn) | -4 | 0 | / | / | / | /
O=C(N/N=C(\c1ccccc1)c1cccnc1)c1ccc(O)cc1 | 25 | 2 | -3 | 6 | 5 | /
CNc1oc(-c2ccccc2)nc1S(=O)(=O)c1ccc(C)cc1 | 30* | -3 | 0 | -11 | -4 | -15
C=CCn1c(=O)/c(=C/c2ccc(C)o2)s/c1=C(/C#N)C(=O)c1ccccc1 | 4 | -153 | -2 | 3 | -9 | /
COc1ccc(/C=C/C(=O)Nc2ccccc2C(F)(F)F)cc1 | -10 | -6 | 3 | 14 | -4 | /
Cc1cc(F)cc(-c2cc(C(=O)NCc3cccc(Cl)c3)[nH]n2)c1 | 34* | / | / | / | / | -14
SMILES | CCHF vOTU inh-1 | MazEF act | SARS 3CLpro inh | DUSP3 inh | BJeLR viability | CCHF vOTU inh-2
COc1cc(/C=N/Nc2nncn2/N=C/c2ccc(O)c(OC)c2)ccc1O | 100* | 5 | 6 | 32 | 29 | -13
COn1c(C)c(C(C)=O)c2c3nonc3ccc21 | 31* | 4 | 4 | 25 | 1 | -3
C=CCC[C@H](Cc1ccc(F)cc1)C(=O)OC[C@@H](Cc1c[nH]c2ccccc12)NC(=O)[C@@H](CC=C)CC(=O)N[C@@H](CO)Cc1ccccc1 | 32* | 3 | / | / | / | 11
Cc1c(/C=N/NC(N)=O)c2ccccn2c1C(=O)c1ccncc1 | 32* | 12 | -5 | 13 | -7 | -3
CC(C)(C)NC(=O)C(c1ccc(-c2ccccc2)cc1)n1c(=O)c(-c2ccco2)nc2ccccc21 (stereo not drawn) | 32* | / | / | / | / | -14
Cn1c2ccccc2c2cc(/C=C(\NC(=O)c3ccccc3)C(=O)O)ccc21 | 30* | -14 | 4 | -4 | -6 | -6
CC(CC(=O)c1ccccc1)=NCCCN=C(C)CC(=O)c1ccccc1 | 35* | 0 | / | / | / | 2
O=C(NC1CCCCC1)C(c1ccccc1F)N(C(=O)c1csnn1)C1CCCC1 (stereo not drawn) | 65* | 10 | -1 | 28 | 9 | -6
Nc1ccccc1C(=O)N1CCc2ccccc21 | 49* | 11 | 4 | 13 | -1 | -4
Cc1ccc(S(=O)(=O)N2[C@@H](c3ccc(C(C)(C)C)cc3)C(C(=O)O)=CC[C@H]2c2cccs2)cc1 | 32* | -5 | / | / | / | 3
O=C(CSc1nnc(SCc2cccc3ccccc23)s1)N/N=C/c1c[nH]c2ccccc12 | 10 | -15 | 0 | 22 | -4 | /
COc1ccc(/C=N/N(C)C2=NS(=O)(=O)c3ccccc32)cc1 | 18 | -9 | 3 | 14 | -3 | /
COc1ccc(C(=O)c2ccc(N3CCOCC3)c([N+](=O)[O-])c2)cc1 | 30* | 11 | 2 | 20 | 3 | -5
COc1ccccc1N(/N=C1\Sc2ccccc2C1=O)C(C)=O | 32* | -6 | 0 | 26 | 12 | 5
CCCCCn1c(C)c(CC(=O)Nc2ccc(Oc3cccnc3)c(C)c2)c2ccccc21 | 16 | / | / | / | / | /
Nc1cccc2nc3ccccc3cc12 | / | -3 | 2 | 16 | 23 | /
N/C(=N\S(=O)(=O)c1cc(C(F)(F)F)cc(C(F)(F)F)c1)c1ccncc1 | 14 | 6 | 4 | 5 | -1 | /
O=[N+]([O-])c1ccc(OC[C@@H](O)CN2CCC(C(O)(c3ccccc3)c3ccccc3)CC2)c(Cl)c1 | 9 | / | / | / | / | /
Cc1ccc(CN2CCCCC(NC(=O)c3ccc(Br)cc3)C2=O)cc1 (stereo not drawn) | 17 | / | / | / | / | /
Cc1cc2n(n1)C(c1ccc3c(c1)OCO3)Nc1c(C)cccc1-2 (stereo not drawn) | -15 | 7 | 3 | 11 | -2 | /

Source: PubChem BioAssay
